# Laboratory results published in patent publication US20150359843, “P53 ACTIVATING PEPTIDES” (Agency for Science, Technology and Research, published 2015).
# Experiments:
# [1] = target: p53 wt-Δ22 (C-terminal truncated, lacking 372-393) (UniProt P04637 P04637:1-371); experiment: pulldown; 36 nM RE; details: tags: none (CosmoBio PURE IVT); chain copies: 4 inferred; dsDNA, one strand shown
# p53 wt-FL = p53 wt-FL (UniProt P04637 P04637:1-393); experiment: pulldown; 36 nM RE; 17-fold when p53 amount doubled; details: tags: none (CosmoBio PURE IVT); chain copies: 4 inferred; dsDNA, one strand shown
# Chain of p53 wt-FL (P04637 whole entry, one chain of several): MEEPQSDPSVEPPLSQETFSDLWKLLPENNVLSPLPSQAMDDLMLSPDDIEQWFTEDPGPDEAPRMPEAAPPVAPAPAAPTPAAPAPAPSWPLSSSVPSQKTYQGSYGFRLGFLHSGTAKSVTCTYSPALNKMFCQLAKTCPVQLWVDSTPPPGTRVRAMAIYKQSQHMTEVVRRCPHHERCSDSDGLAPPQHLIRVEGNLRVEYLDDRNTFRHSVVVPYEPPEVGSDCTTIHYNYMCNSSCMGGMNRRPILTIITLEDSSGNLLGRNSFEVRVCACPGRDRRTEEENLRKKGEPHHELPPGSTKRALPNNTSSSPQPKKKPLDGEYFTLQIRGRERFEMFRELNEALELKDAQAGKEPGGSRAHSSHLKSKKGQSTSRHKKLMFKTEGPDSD
# Chain of p53 wt-Δ22 (C-terminal truncated, lacking 372-393) (P04637 1-371, stated change not applied, one chain of several): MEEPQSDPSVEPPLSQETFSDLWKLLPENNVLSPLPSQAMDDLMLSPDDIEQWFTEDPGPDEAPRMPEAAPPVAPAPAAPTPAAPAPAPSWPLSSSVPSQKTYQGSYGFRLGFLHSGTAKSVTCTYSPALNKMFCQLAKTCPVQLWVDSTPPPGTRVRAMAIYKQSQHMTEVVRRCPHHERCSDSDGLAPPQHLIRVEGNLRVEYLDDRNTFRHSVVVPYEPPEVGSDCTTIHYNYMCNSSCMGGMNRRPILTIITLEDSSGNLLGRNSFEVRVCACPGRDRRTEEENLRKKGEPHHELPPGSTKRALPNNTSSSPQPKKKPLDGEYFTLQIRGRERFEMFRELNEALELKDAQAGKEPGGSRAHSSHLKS
Sequence,binding signal [1],binding signal (p53 wt-FL)
CTTGGGAACAAGGGCATGAGCTTGTCTGGGCT,~3 fold over control DNA,
CGCGCCTGCAAGTCCTGACTTGTCCGCGGC,,~2.8 fold over control DNA
